Screening data as filed in PubChem.
A selection: hits, their analogues and other compounds. The true share with any hit is near 0.9%.
PPARg SRC-2 ag: promotes SRC-2 coactivator recruitment by human PPARgamma; P37231; hit rate 0.34% among 200,000; PPARgamma LBD-SRC-2 recruitment, biochemical; activation, % at 8 µM; in the data active means activation above about 22%;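 further: 0% = vehicle and 100% = reference agonist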
Target sequence (P37231 whole entry, looked up, the tested form may be a part): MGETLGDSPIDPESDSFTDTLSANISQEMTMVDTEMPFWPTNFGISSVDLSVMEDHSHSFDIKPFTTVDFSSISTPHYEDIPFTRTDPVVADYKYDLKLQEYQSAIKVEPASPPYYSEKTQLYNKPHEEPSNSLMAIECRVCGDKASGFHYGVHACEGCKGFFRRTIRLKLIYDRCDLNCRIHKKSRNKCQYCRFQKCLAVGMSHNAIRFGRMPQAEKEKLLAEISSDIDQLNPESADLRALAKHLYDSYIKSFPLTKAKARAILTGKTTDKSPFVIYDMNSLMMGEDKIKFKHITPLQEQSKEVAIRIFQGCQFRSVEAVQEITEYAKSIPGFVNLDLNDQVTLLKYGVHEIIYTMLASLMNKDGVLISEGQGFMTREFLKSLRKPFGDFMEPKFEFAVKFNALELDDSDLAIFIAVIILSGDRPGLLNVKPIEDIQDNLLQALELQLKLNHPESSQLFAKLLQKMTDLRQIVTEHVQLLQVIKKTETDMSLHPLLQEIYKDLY
SRC1 TRFRET art: TR-FRET artefact, counter-screen to PPARgamma/SRC-1 agonist assay. hit rate 0.34% among 99,000. TR-FRET detection artefact counter-screen, emission ratio; stronger effect = higher value. TR-FRET ratio at 8 µM; in the data active means TR-FRET ratio above about 2300
PPARg SRC1 recr: promotes SRC-1 coactivator recruitment by human PPARgamma | P37231 | PPARgamma-SRC-1 coactivator recruitment biochemical assay | activation, % at 8 µM | hit rate 0.41% among 200,000 | AID 631; in the data active means activation above about 19%;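 further: 0% = DMSO and 100% = reference agonist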
SRC2 TRFRET art: flags TR-FRET format artefacts in PPARgamma SRC-2 recruitment agonist screen; TR-FRET artefact counter-screen; stronger effect = higher value; TR-FRET ratio at 8 µM; hit rate 0.4% among 200,000; AID 1049
PPARg SRC-3 ag: agonists of human PPARgamma SRC-3 coactivator recruitment | P37231 | biochemical PPARgamma/SRC-3 coactivator recruitment assay | activation, % at 8 µM | hit rate 0.26% among 200,000 | AID 731; in the data active means activation above about 23%;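 further: 0% = DMSO and 100% = reference agonist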
SRC3 TRFRET art: counter-screen for PPARgamma SRC-3 recruitment agonists: TR-FRET artefact; TR-FRET ratio at 8 µM; PPARgamma/SRC-3 format; stronger effect = higher value; hit rate 0.39% among 99,000
PPARg SRC2 ag: human PPARgamma SRC-2 recruitment agonism, confirmation. biochemical SRC-2 recruitment by PPARgamma. shares compounds with PPARg SRC-3 ag. hit rate 52% among 790. activation, % at 8 µM; in the data active means activation above about 22%;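 further: 0% = vehicle alone and 100% = reference agonist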
PPARg SRC1 conf: human PPARgamma SRC-1 recruitment agonism, confirmation. shares compounds with PPARg SRC-3 ag. PPARgamma–SRC-1 coactivator recruitment biochemical assay. activation, % at 8 µM. hit rate 43% among 790. AID 1300; in the data active means activation above about 20%;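 further: 0% = vehicle wells and 100% = reference agonist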
PPARg SRC3 ag: human PPARgamma SRC-3 recruitment agonism, confirmation | biochemical PPARgamma-SRC-3 coactivator recruitment, agonist mode | activation, % at 8 µM | hit rate 29% among 790 | AID 1301 | shares compounds with PPARg SRC-3 ag; in the data active means activation above about 24%;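 further: 0% = vehicle wells and 100% = reference agonist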
* hit, by the source's call; / = not tested or not shown. Unless noted, no stated cut-off is given here; in the data, active means TR-FRET ratio above about 2000; inactive means the rest.

SMILES	PPARg SRC-2 ag	SRC1 TRFRET art	PPARg SRC1 recr	SRC2 TRFRET art	PPARg SRC-3 ag	SRC3 TRFRET art	PPARg SRC2 ag	PPARg SRC1 conf	PPARg SRC3 ag
O=C(Nc1cccc(Cl)c1)Nc1nnc(CC2=CCCCC2)s1	2.5	1467	-4.3	1501	-3.0	1677	/	/	/
NS(=O)(=O)c1ccc(NC(=O)C(Sc2ccccc2)c2ccccc2)cc1 (stereo not drawn)	-5.3	1722	-1.5	1481	-3.9	1432	/	/	/
CCn1c(=O)cc(SCC(=O)N2CCN(c3ccccc3OC)CC2)c2ccccc21	67.6*	/	71.7*	2834*	85.2*	/	53.1*	37.1*	34.4*
CNC(=O)NC(=O)CSc1nc(-c2cccs2)c(C#N)c(=O)[nH]1	55.7*	3256*	41.0*	3062*	30.8*	2978*	43.1*	29.4*	29.9*
CCn1c(=O)cc(SCC(=O)N2CCOCC2)c2ccccc21	54.7*	/	45.3*	2862*	81.8*	/	34.5*	22.0*	22.3
N#CC(=C=[N-])C1=C(C#N)C(c2ccccc2F)C([n+]2ccccc2)C(O)(C2CC2)N1 (stereo not drawn)	75.1*	/	32.3*	3792*	70.9*	/	12.2	8.8	9.7
C=CCn1c(=S)[nH]c2sccc2c1=O	8.8	1985	6.7	1612	0.3	1503	/	/	/
COc1cccc(NC(=O)COC(=O)c2ccc(F)cc2F)c1	-1.4	1458	-6.4	1356	-0.2	1348	/	/	/
CC(=O)c1ccc(N2CCN(C(=O)c3ccc(Cn4c(=S)[nH]c5ccc(N6CCOCC6)cc5c4=O)cc3)CC2)cc1	36.7*	4282*	39.6*	3627*	34.7*	3877*	19.3	14.8	12.2
COc1cccc(NC(=O)CSc2c3c(nc4ccccc24)CCCC3)c1	21.1	2392*	20.6*	1718	12.8	2050	21.9*	16.7	15.2
CCn1c(=O)cc(SCC(=O)NCc2ccc(C)o2)c2ccccc21	10.1	/	10.9	1550	4.9	/	/	/	/
Cc1cc(C2C(C#N)=C(N)SC(N)=C2C#N)c(C)s1	25.2*	/	9.3	1825	15.0	/	0.2	-4.2	1.6
Oc1ccc(N=Cc2cc(Br)c(N3CCOCC3)o2)cc1	-0.1	1576	-6.2	1652	5.9	1705	/	/	/
Cc1cccc(S(=O)(=O)C(C#N)c2nc3ccccc3nc2N2CCCC2)c1 (stereo not drawn)	11.4	/	19.0*	1588	14.3	/	7.9	11.2	6.1
CCOC(=O)c1sc(=NC(=O)c2cccs2)n(C)c1C	10.4	1624	2.5	1596	-0.6	1752	/	/	/
CCSc1nnc(-c2ccccc2SC)o1	19.3	2385*	20.5*	2020*	11.3	1975	27.5*	19.6*	17.6
CCn1c(-c2nn(C)cc2Cl)n[nH]c1=S	4.8	2020	-0.2	1771	-0.8	1469	/	/	/
CCOC(=O)CSc1nc(N)c(C(=O)Nc2ccc(N(C)C)cc2)s1	10.4	/	21.9*	1889	4.2	/	7.2	10.6	5.9
CCn1c(=O)cc(SCC(=O)N2CCC(C)CC2)c2ccccc21	78.8*	/	77.1*	3414*	108.3*	/	43.8*	28.6*	29.0*
CC(=O)Nc1c(O)nc(SCC(=O)Nc2cccc(C)c2)[nH]c1=O	-0.2	/	-0.6	1625	2.0	/	/	/	/
CCn1c(=O)cc(SCC(=O)Nc2cc(OC)c(OC)c(OC)c2)c2ccccc21	55.4*	/	38.7*	2483*	42.2*	/	39.5*	25.1*	26.0*
Cc1cc(C)c(C#N)c(N)n1	6.2	1801	6.8	1627	5.6	1419	/	/	/
CCn1c(=O)cc(SCC(=O)NCc2ccccn2)c2ccccc21	25.8*	/	20.1*	1908	18.3	/	26.7*	16.9	17.8
CC(C)Cn1[nH]c2c3c(ccc2c1=O)C(=O)c1ccccc1C3=O	20.0	/	15.3	1610	26.0*	/	5.0	4.2	4.7
O=C(Nc1ccccc1)c1ccc(-c2ccccc2)s1	38.5*	2787*	39.4*	2178*	16.9	2060*	43.5*	34.6*	26.2*
SMILES	PPARg SRC-2 ag	SRC1 TRFRET art	PPARg SRC1 recr	SRC2 TRFRET art	PPARg SRC-3 ag	SRC3 TRFRET art	PPARg SRC2 ag	PPARg SRC1 conf	PPARg SRC3 ag
Cn1c(-c2ccco2)n[nH]c1=S	13.6	2042	9.5	1882	5.2	1797	/	/	/
Cc1ccc(N(CC(=O)NCCc2ccc(F)cc2)S(=O)(=O)c2ccc(Cl)c([N+](=O)[O-])c2)c(C)c1	3.4	2010	1.9	1636	6.1	1714	/	/	/
Cc1cccc(N(CC(=O)NCc2ccco2)C(=O)CCC(=O)Nc2nccs2)c1	-3.8	1458	0.5	1243	-4.6	1620	/	/	/
CCOC(=O)c1sc(-c2ccc(OC)cc2)cc1NC(C)=O	22.5*	2390*	17.9	1849	14.1	2089*	43.0*	29.7*	31.5*
Cc1cccc(-c2ccc(C=Nc3c(C)n(C)n(-c4ccccc4)c3=O)o2)c1	30.0*	/	22.7*	1999*	38.7*	/	20.0	17.9	14.2
O=C(CSc1ncnc2c1oc1ccccc12)NC1CCCCC1	24.5*	/	64.5*	2101*	32.9*	/	49.1*	36.8*	32.2*
CCOc1ccccc1N1CCN(c2nc(N)c(C#N)c(CC#N)c2C#N)CC1	16.4	/	7.9	1666	29.4*	/	2.6	1.4	1.7
Cc1ccc(N=Cc2sc(O)c3ccccc23)c(C)c1	7.8	/	16.4	1462	6.2	/	/	/	/
CCOc1ccc(CCNC(=O)COc2cc(=O)n(C)c3ccccc23)cc1OCC	-10.3	1630	-8.3	1368	-5.4	1439	/	/	/
O=[N+]([O-])c1cccc2c(N3CCCC3)ccnc12	-3.3	1844	7.5	1562	1.2	1508	/	/	/
Cc1ccc(NC(=O)/C=C/c2ccc3c(c2)OCO3)cc1S(=O)(=O)N1CCOCC1	2.5	1768	-1.2	1618	-2.1	1526	/	/	/
COc1ccccc1/C=C/C1=NC(=C\C=C/c2ccccc2)/C(=O)O1	11.6	1863	16.3	1610	40.6*	1622	6.1	4.6	12.5
Cn1c(C(=O)NCCCN2CCOCC2)cc2c(=O)n(C)c3ccccc3c21	8.0	/	-1.0	1527	-9.2	/	/	/	/
CCS(=O)(=O)NCCNc1ccc([N+](=O)[O-])cc1	1.5	1828	-0.6	1572	8.7	1452	/	/	/
CS(=O)(=O)c1nc(-c2ccc(Br)cc2)cc(-c2ccccc2)c1C#N	6.9	/	53.4*	2843*	110.5*	/	66.2*	49.3*	39.5*
O=C(CCCCCn1c(=S)[nH]c2cc3c(cc2c1=O)OCO3)N1CCN(C(=O)c2ccco2)CC1	31.7*	/	13.4	1629	25.7*	/	-1.0	-0.9	2.3
CCn1c(=O)cc(OCC(=O)Nc2ccc(C)cn2)c2ccccc21	-1.1	/	-4.8	1467	-4.2	/	/	/	/
CCOc1ccc(N/C=C/C(=O)c2ccc(C)cc2)c([N+](=O)[O-])c1	13.2	/	24.3*	1659	18.5	/	2.7	2.1	-3.9
